Consider 23 sequences from PMC7819943, “Rice protein-binding microarrays: a tool to detect cis-acting elements near promoter regions in rice”.

Over roughly 68,000 sequences, “fluorescence intensity (a.u.)” has its median near 9,100; the highest 2% begin near 16,000. The entries come from a sample that favours the highest values as a whole.

The target of this assay is OsWRKY34 (Oryza sativa, UniProt Q0JBA9 1-250). As to the kind of experiment: protein-binding microarray (RPBM); PBS, 2% BSA, 51.3 ng/ul salmon testes DNA, 50 uM zinc acetate, 200 nM TF, 25 C, 1 h; high values mean tight binding. Particulars: protein: recombinant; tags: N-terminal polyhistidine and DsRed monomer fusion (pET32a); label: CyDye5-dUTP incorporated in the synthesized complementary strand; 3' TTTTT single-stranded linker to array surface; dsDNA, one strand shown. In short, it runs like this: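 Binding signal is defined as the fluorescence intensity of each feature in arbitrary units, read on an Axon 4000B scanner. Transcription factors with N-terminal polyhistidine and DsRed fusions came from E. coli BL21-CodonPlus and were purified on Ni–NTA. They were incubated at 200 nM for 1 h at 25 °C on a custom Agilent array that had been made double-stranded with Cy5-dUTP, with 50 µM zinc acetate present, and the array was washed.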
Sequence of OsWRKY34 (Q0JBA9 entry or part of it): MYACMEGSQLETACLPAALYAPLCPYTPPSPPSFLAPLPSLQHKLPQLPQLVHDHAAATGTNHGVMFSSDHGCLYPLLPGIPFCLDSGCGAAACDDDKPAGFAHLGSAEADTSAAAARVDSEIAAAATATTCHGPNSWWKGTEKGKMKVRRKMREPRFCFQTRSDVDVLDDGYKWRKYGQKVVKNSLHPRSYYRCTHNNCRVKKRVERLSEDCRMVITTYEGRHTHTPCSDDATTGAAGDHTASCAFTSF
For “GGCACGGTTTGAACGCATTACCCATTCCCCGTTTGACTTCCGGAGTCACCTAGTGCAG”, the binding signal is 12800 fluorescence intensity (a.u.).
Consider “ACTCTCTCCGTTTCGAAATGTTTGACGCTGTTGACTTTTTCGGAGTCACCTAGTGCAG”, for which the binding signal was 17500 fluorescence intensity (a.u.).
Turning to “TTTTTTTGTGTTTTGCAATTTTATGTTTTGCACTTATTTTCGGAGTCACCTAGTGCAG”, the binding signal is 8070 fluorescence intensity (a.u.).
Then “GGGTTTTGCTTTTGCTGTTGTCTTGGGCTTGGGCCTTTGCCGGAGTCACCTAGTGCAG”, with 8660 fluorescence intensity (a.u.).
For the sequence “CTGCTGCGAGGGTGGGTGTTGCTTGTACCGGGCGGGGATGCGGAGTCACCTAGTGCAG”, the binding signal is 20300 fluorescence intensity (a.u.).
Regarding “CTACGATCAGAAACAGCGGGGCGGGTTGGGAGGGAGTCCACGGAGTCACCTAGTGCAG”, the binding signal is 15800 fluorescence intensity (a.u.).
As for “GTAGGAGGGTGGTTGGTTGTAGAATGGGAAGAAATTTGAACGGAGTCACCTAGTGCAG”, the binding signal is 11100 fluorescence intensity (a.u.).
With “TCTCAGCGGCCCGAACCTGTCTACGTCGCCCGTGTCTTGTCGGAGTCACCTAGTGCAG”, the binding signal was 11200 fluorescence intensity (a.u.).
Then “CTTTTTTAAACATGTTTGACCGTTCGTCTTATTTAAAAAACGGAGTCACCTAGTGCAG”, with 9350 fluorescence intensity (a.u.); and “CCCTTTCACATGTCACCTCTGACCCACAAACAAACCCTTTCGGAGTCACCTAGTGCAG”, with 8210 fluorescence intensity (a.u.).
Regarding “GGTTGGCTTCTTCTCGGTTTGTTCGTTCCTTGTGGTCGAGCGGAGTCACCTAGTGCAG”, the binding signal was 8240 fluorescence intensity (a.u.).
For “GGTGGGAGTGCGCATTGAGGATAAGCCACTGATGACGTCTCGGAGTCACCTAGTGCAG”, the binding signal is 8600 fluorescence intensity (a.u.).
Then “TAGGTGGTGTTTGGTTTATGGATCAGGTGGGTTGGGTTGGCGGAGTCACCTAGTGCAG”, with 8740 fluorescence intensity (a.u.); and “CATTCCTATCAAAATCCTACGTTTTTCCTATTCCTACGTTCGGAGTCACCTAGTGCAG”, with 9840 fluorescence intensity (a.u.).
Then “ATAAACATTGACTCGCCGGAGTAGTTTTGAAACGTTTGACCGGAGTCACCTAGTGCAG”, with 9180 fluorescence intensity (a.u.); and “CCCACCATTTTATATTATAAGCTGTTTGACTTTTTCTTAACGGAGTCACCTAGTGCAG”, with 13100 fluorescence intensity (a.u.).
Then “AGATTTGACTATCCTGCTGGAATCCGGTAACAATTTTTCACGGAGTCACCTAGTGCAG”, with 9560 fluorescence intensity (a.u.); and “TCGGTCGGGTCGGGTCGGGTCGCGTCGCGTGGGCTGCATGCGGAGTCACCTAGTGCAG”, with 12200 fluorescence intensity (a.u.).
For the sequence “ACTTTGTTTACACGGTGGTTCTCTCCTTTTCTTCTTCTCACGGAGTCACCTAGTGCAG”, the binding signal was 8480 fluorescence intensity (a.u.).
Consider “TTGTTCTTTTTGGTCTGGTTTTTTTGTGGTTTCTTGATTGCGGAGTCACCTAGTGCAG”, for which the binding signal was 9010 fluorescence intensity (a.u.).
Then “ATATACATGTGATAGCTTCGTCTCAAGATACATTGTCCTACGGAGTCACCTAGTGCAG”, with 9500 fluorescence intensity (a.u.); and “TCTCGATCTCCCCGCCTATTTATGCTCGTCTCGTCACCCGCGGAGTCACCTAGTGCAG”, with 8140 fluorescence intensity (a.u.); and “GCTGCGGCCGTCAACGTGGTCGTCGTCTCCGCGGCCGCCGCGGAGTCACCTAGTGCAG”, with 46900 fluorescence intensity (a.u.).
